Some test systems named below: DU-145 prostate; K-562 leukemia; MDA-MB-231 breast; SF-268 CNS; SF-295 CNS; SF-539 CNS; UACC-257 melanoma; M14 melanoma; HCT-15 colon; HT29 colon; SNB-75 CNS; SNB-19 CNS; U251 CNS; PC-3 prostate; SK-MEL-5 melanoma; LOX IMVI melanoma; SK-MEL-28 melanoma; RXF 393 renal; UACC-62 melanoma.
Assay in all cases: NCI-60 one-dose screen, 48 h (100 = growth as untreated, 0 = no growth, -100 = all killed)
What all share (conditions): 10 µM

Structures are written as SMILES. About 83,000 compounds went through this panel and 20% of them were active in at least one assay; those are over-represented in the sample as a whole.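 48-hour exposure, single concentration, 96-well plates; percent growth endpoint where 0 means no net growth. Active: below 10.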 Unmarked numbers belong to inactive results. Calls of active or inactive are those of the source.

Regarding `CC(=O)/C(=C/c1ccc(Br)cc1)C(=O)c1ccccc1`, the growth in the experiment with DU-145 prostate is 81.6%; with K-562 leukemia, 30.7%; in the experiment with MDA-MB-231 breast, 77.4%; in the experiment on SF-268 CNS it was 67.4%; in the experiment on SF-295 CNS, 88.9%; with SF-539 CNS, 96.7%. For the same compound, the growth in the experiment with UACC-257 melanoma is 78.3%; with M14 melanoma, 69.9%; in the experiment on HCT-15 colon it was 46.6%; with HT29 colon, 76.6%; with SNB-75 CNS it was 84.5%; in the experiment on SNB-19 CNS it was 90.6%. The growth with U251 CNS was 66.9%; in the experiment with PC-3 prostate, 80.6%; in the experiment with SK-MEL-5 melanoma it was 66.3%; with LOX IMVI melanoma it was -61.9% (active); in the experiment on SK-MEL-28 melanoma it was 100%.
On to `O=C1NC(=O)c2c(CCCSc3nc4ccccc4c(=O)n3CCc3ccccc3)cccc21`, for which the growth was 111% in the experiment on DU-145 prostate; 89.7% with K-562 leukemia; 65.8% in the experiment on MDA-MB-231 breast; 92.8% with RXF 393 renal; 91.2% with SF-268 CNS; 44.9% with SF-295 CNS. Besides, the growth is 65.7% with SF-539 CNS; 105% in the experiment on UACC-257 melanoma; 98.1% in the experiment on M14 melanoma; 96% with HCT-15 colon; 90.3% in the experiment with HT29 colon; 82.8% in the experiment on SNB-75 CNS. The growth was 94.8% with SNB-19 CNS; 88.9% in the experiment on PC-3 prostate; 95.8% with SK-MEL-5 melanoma; 81.8% with LOX IMVI melanoma; 105% in the experiment with SK-MEL-28 melanoma.
`COc1ccc(C(=O)c2cc3c(OC)c(OC)c(OC)cc3[nH]2)cc1`: the growth with DU-145 prostate was 81.8%; with K-562 leukemia, 7.74% (active); in the experiment on MDA-MB-231 breast, 56.3%; in the experiment with RXF 393 renal, 72%; in the experiment with SF-268 CNS it was 63.5%; in the experiment with SF-295 CNS it was 143%. For the same compound, the growth is 66.1% with SF-539 CNS; 87.8% with UACC-257 melanoma; 30.2% with M14 melanoma; 36.1% in the experiment with HCT-15 colon; 14.2% in the experiment on HT29 colon; 51.9% in the experiment with SNB-75 CNS. In addition, the growth is 71.9% in the experiment on SNB-19 CNS; 59.8% in the experiment with U251 CNS; 36.9% with SK-MEL-5 melanoma; 36.7% in the experiment on UACC-62 melanoma; 56.3% in the experiment on LOX IMVI melanoma; 65.2% with SK-MEL-28 melanoma.
Turning to `COc1cc(C2CC(c3ccc4c(c3)OCO4)=NN2c2ccccc2)cc(OC)c1OC` (stereo unspecified), the growth with DU-145 prostate is 107%; with K-562 leukemia, 48.8%; with MDA-MB-231 breast, 82.2%; with RXF 393 renal, 106%; in the experiment on SF-268 CNS, 83.6%; in the experiment with SF-295 CNS, 91.2%. Besides, the growth in the experiment on UACC-257 melanoma is 90.3%; in the experiment on M14 melanoma, 91.6%; with HCT-15 colon, 81%; with SNB-75 CNS it was 58.8%; in the experiment on SNB-19 CNS it was 84.8%; in the experiment on U251 CNS it was 38.9%. In addition, the growth in the experiment on PC-3 prostate is 92.6%; in the experiment on SK-MEL-5 melanoma, 86%; with UACC-62 melanoma, 76.7%; with LOX IMVI melanoma it was 89.4%; in the experiment with SK-MEL-28 melanoma, 99.7%.
With `COc1cc(-c2ccc[nH]2)[nH]c1/C=C1\N=C(C)C(C(=O)NC(C)C)=C1C`, the growth with DU-145 prostate is 21.2%; in the experiment with K-562 leukemia it was 1.73% (active); in the experiment with MDA-MB-231 breast it was -9.67% (active); with RXF 393 renal, 47.6%; with SF-268 CNS, 44.4%; in the experiment with SF-295 CNS it was 40.2%. Also, the growth with SF-539 CNS is 18.9%; in the experiment on UACC-257 melanoma, 23.3%; with M14 melanoma, -1.65% (active); in the experiment on HCT-15 colon it was 8.9% (active); in the experiment on SNB-75 CNS it was -13.7% (active); in the experiment with SNB-19 CNS it was 74.5%. The growth in the experiment with U251 CNS is 31.4%; in the experiment with SK-MEL-5 melanoma it was -88.4% (active); in the experiment with UACC-62 melanoma it was -33.5% (active); in the experiment with LOX IMVI melanoma, -62.6% (active); with SK-MEL-28 melanoma it was 44%.
In the case of `COc1cc2c(cc1OC)C(C(CCCCCC(CCC(C)C)C1NCCc3cc(OC)c(OC)cc31)CCC(C)C)NCC2` (stereo unspecified), the growth is -100% (active) with DU-145 prostate; 13.6% in the experiment with K-562 leukemia; -81.9% (active) with MDA-MB-231 breast; -95.7% (active) in the experiment on SF-268 CNS; -77.5% (active) in the experiment with SF-295 CNS; -97.4% (active) in the experiment on SF-539 CNS. In addition, the growth with UACC-257 melanoma was -92.5% (active); in the experiment with M14 melanoma it was -93.6% (active); in the experiment on HCT-15 colon, -100% (active); in the experiment on HT29 colon, -95.3% (active); in the experiment with SNB-75 CNS it was -99.5% (active); in the experiment on SNB-19 CNS it was -47.5% (active). Also, the growth is -99% (active) in the experiment on U251 CNS; -92.3% (active) with PC-3 prostate; -96.4% (active) in the experiment with SK-MEL-5 melanoma; -91.5% (active) with UACC-62 melanoma; -100% (active) with LOX IMVI melanoma; -100% (active) in the experiment on SK-MEL-28 melanoma.
For the compound `O[C@@H]1CO[C@H]2[C@@H]1OC[C@@H]2O`, the growth with DU-145 prostate was 108%; in the experiment on K-562 leukemia, 124%; in the experiment on MDA-MB-231 breast, 92.5%; in the experiment with RXF 393 renal, 125%; in the experiment on SF-268 CNS, 108%; in the experiment on SF-539 CNS, 106%. The growth with UACC-257 melanoma was 103%; in the experiment on M14 melanoma, 103%; with HCT-15 colon it was 102%; in the experiment with HT29 colon it was 103%; with SNB-75 CNS, 91.1%; in the experiment with SNB-19 CNS it was 99.5%. The growth with U251 CNS was 108%; with SK-MEL-5 melanoma, 116%; with UACC-62 melanoma, 103%; in the experiment with LOX IMVI melanoma it was 97%; in the experiment with SK-MEL-28 melanoma, 113%.
Regarding `CSc1nc2c(c(=O)n1C)CN(Cc1ccccc1)C(=O)CN2`, the growth in the experiment on DU-145 prostate is 109%; with K-562 leukemia, 85.2%; with MDA-MB-231 breast, 96.8%; in the experiment on RXF 393 renal, 75.2%; with SF-268 CNS it was 104%; in the experiment on SF-295 CNS, 103%. Further, the growth was 91.1% in the experiment on SF-539 CNS; 86.9% with UACC-257 melanoma; 88.6% in the experiment with M14 melanoma; 85.7% with HCT-15 colon; 110% in the experiment with HT29 colon; 76.9% in the experiment on SNB-75 CNS. Also, the growth in the experiment on SNB-19 CNS is 97.6%; in the experiment on U251 CNS, 94%; with SK-MEL-5 melanoma, 101%; in the experiment with UACC-62 melanoma it was 83.6%; with LOX IMVI melanoma, 92.1%; in the experiment on SK-MEL-28 melanoma, 102%.
Consider `N#Cc1cnn(C(=O)c2nn(-c3ccc(Cl)cc3)cc2O)c1N`, for which the growth in the experiment with DU-145 prostate is 34.9%; in the experiment with K-562 leukemia it was -17.5% (active); with MDA-MB-231 breast, 38.5%; in the experiment with RXF 393 renal, 39.3%; in the experiment on SF-268 CNS, 29.5%; with SF-295 CNS it was -25.6% (active). Moreover, the growth with SF-539 CNS was 12.8%; in the experiment on UACC-257 melanoma it was 19%; with M14 melanoma it was 24.3%; in the experiment on HCT-15 colon, 18.1%; in the experiment on HT29 colon, 29.1%; in the experiment on SNB-75 CNS, 32.4%. Also, the growth in the experiment with SNB-19 CNS was 32.5%; with SK-MEL-5 melanoma, 14.8%; in the experiment with UACC-62 melanoma, 5.76% (active); in the experiment on LOX IMVI melanoma, 8.92% (active); in the experiment with SK-MEL-28 melanoma, 56.1%.

Values taken from PubChem BioAssay (NCI).
